Assay results: PubChem BioAssay (EPA / NIEHS)
Records with an inconclusive call do not appear. The source made the active and inactive calls. How the source made its calls: active means hit-call score of the fitted dose curve at least 0.9, where 1 is the maximum; inconclusive means response in the unintended direction; inactive means score below 0.9.

Experiment: CCTE_Deisenroth_AIME_384WELL_CTox_Active: Cytotoxicity Assessment (CTOX) in CCTE's 384-well Estrogen Receptor Transactivation Assay with AIME metabolic competence (metabolism positive), Deisenroth Lab (AID 2284037);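 further: chemicals first conditioned 2 h by alginate-bound induced rat liver S9 before cells; activity means signal loss indicating cell death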
Experimental: CCTE_Deisenroth_AIME_384WELL (AIME metabolism assay) is a cell-based, single-readout assay that uses VM7Luc4E2, a human mammary gland/breast cell line, with measurements taken at 24 hour after chemical dosing in a 384-well plate.CCTE_Deisenroth_AIME_384WELL_CTox_Active is one of four assay components measured or calculated from the CCTE_Deisenroth_AIME_384WELL assay. It is designed to make measurements of a protease substrate, a type of viability indicator, as detected with substrate cleavage to a fluorescent probe in living cells.CCTE_Deisenroth_AIME_384WELL_CTox_Active is a component of the CCTE_Deisenroth_AIME_384WELL assay that measures the effect of retroftting the VM7Luc ERTA assay with the Alginate Immobolization of Metabolic Enzymes (AIME) metabolism method. AIME is optimized to impart phase I hepatic metabolism using phenobarbital/beta-naphthoflavone induced hepatic S9 from male Sprague Dawley rats. Parent chemicals are incubated for 2 hours in the AIME assay prior to transfer to the VM7Luc ERTA assay plate. […] This endpoint evaluates cytotoxicity in metabolism positive mode. Using a type of flourescent probe in VM7Luc cells, loss-of-signal activity can be used to understand loss of viability. This assay endpoint, CCTE_Deisenroth_AIME_384WELL_CTox_Active, was analyzed with bidirectional fitting in the ERTA assay.
The AIME procedure consists of a preparative "pre-stamping" step using a barium chloride/poly-L-lysine (PLL) solution followed by "stamping" the lid in alginate-hepatic S9 (metabolism positive) or alginate-water (metabolism negative) to form microspheres. Once stamping is completed, the AIME lids are placed in duplicate microplates (metabolism positive or negative) containing chemical solutions and incubated for two hours to facilitate metabolic reactions. The conditioned medium, containing parent chemical or metabolites, is then transferred to the cell-based VM7Luc Estrogen Receptor Transactivation Assay (ERTA) for 24 hours. A typical experimental design tests a 10-point concentration series (0.002 - 200 uM) for 8 compounds (96-well format) (Deisenroth 2020) or 32 compounds (384-well format) (Hopperstad 2022) in single technical replicate. AIME assay controls include trans-stilbene (bioactivated control) and ethylparaben (bioinactivated control). ERTA assay plate controls include 17-beta estradiol (positive control) and DMSO (solvent control). Experiments typically comprise a minimum of four experimental replicates (n=4).

Compound	outcome	AC50
Nc1c(Cl)c(Cl)nc(C(=O)O)c1Cl	inactive	–
CCSC(=O)N1CCCCCC1	inactive	–
COc1ccc(-c2ccccc2)cc1NNC(=O)OC(C)C	–	79.5 µM (active)
CCOC(=O)C(C)OC(=O)c1cc(Oc2ccc(C(F)(F)F)cc2Cl)ccc1[N+](=O)[O-] (stereo unspecified)	inactive	–
N#Cc1c(Cl)cccc1Cl	inactive	–
CC(C)=CC1C(C(=O)OCc2coc(Cc3ccccc3)c2)C1(C)C (stereo unspecified)	inactive	–
Cc1ccc(N=CN(C)C=Nc2ccc(C)cc2C)c(C)c1	inactive	–
CCC(C)n1c(=O)[nH]c(C)c(Br)c1=O (stereo unspecified)	inactive	–
CO/N=C(/C1=NOCCO1)c1ccccc1Oc1ncnc(Oc2ccccc2Cl)c1F	–	32.8 µM (active)
CCCCC(C#N)(Cn1cncn1)c1ccc(Cl)cc1 (stereo unspecified)	inactive	–
CC(C)Oc1cccc(NC(=O)c2ccccc2C(F)(F)F)c1	inactive	–
COP(=S)(OC)SCn1nnc2ccccc2c1=O	inactive	–
COCC(C)N(C(=O)CCl)c1c(C)csc1C (stereo unspecified)	inactive	–
CCOP(=S)(OCC)Oc1nc(Cl)n(C(C)C)n1	inactive	–
CN=C=S	inactive	–
CCCCOCN(C(=O)CCl)c1c(CC)cccc1CC	inactive	–
CC(C)N1C(=O)N(c2ccccc2)CSC1=NC(C)(C)C	inactive	–
C=C(C)CN(CC)c1c([N+](=O)[O-])cc(C(F)(F)F)cc1[N+](=O)[O-]	inactive	–
COc1cc(OC)nc(NC(=O)NS(=O)(=O)c2ncccc2OCC(F)(F)F)n1	inactive	–
COP(=S)(OC)Oc1ccc([N+](=O)[O-])c(C)c1	inactive	–
CS(=O)(=O)c1cc(C(F)(F)F)ccc1C(=O)c1cnoc1C1CC1	inactive	–
CCOc1nc(F)cc2nc(S(=O)(=O)Nc3c(Cl)cccc3Cl)nn12	inactive	–
COCc1cnc(C2=NC(C)(C(C)C)C(=O)N2)c(C(=O)O)c1 (stereo unspecified)	inactive	–
CCCCC(O)(Cn1cncn1)c1ccc(Cl)cc1Cl (stereo unspecified)	–	162 µM (active)
COC(=O)N(C(=O)N1CO[C@@]2(C(=O)OC)Cc3cc(Cl)ccc3C2=N1)c1ccc(OC(F)(F)F)cc1	inactive	–
COC(=O)NC(=S)Nc1ccccc1NC(=S)NC(=O)OC	inactive	–
